From PubChem BioAssay come the findings set out here.

Active and inactive are the calls of the source.

One assay addresses Albumin (Bos taurus) (UniProt P02769). Nature of the assay: compounds binding labelled BSA control protein – biochemical, small-molecule microarray, Alexa647 label, 635/667 nm fluorescence, artefact control for SMM control protein annotation, profiling panel (AID 1118).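 Note: score merges 667 nm emission intensity and signal-to-noise per printed compound spot.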 To be noted: BSA-A647 binding, fluorescence 635 nm, higher = more signal.
The nature of assay [1]: probe aXIP binding to arrayed compounds – biochemical, NeuroSMM set, 635/667 nm fluorescence, primary screen (AID 1119).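 Note: probe is the protein aXip251-270 applied at 1 µg/mL to compound-printed slides; binding of probe to printed compounds measured as 667 nm fluorescence plus signal to noise.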 To be noted: small-molecule microarray, higher = more signal, called active from +8 up or from −8 down.
Assay [2] in a line: probe aNOTCH3 binding on compound microarray – biochemical, small-molecule microarray, 635/667 nm fluorescence, primary screen (AID 1120).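 Note: probe is a biotin-tagged antibody raised against NOTCH3 rather than NOTCH3 protein; score merges spot fluorescence near 667 nm with spot signal to noise.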 To be noted: higher = more signal.
A short description of assay [3]: probe aNOTCH2 binding on compound microarray – biochemical, small-molecule microarray, 635/667 nm fluorescence, primary screen (AID 1121).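 Note: score merges feature fluorescence read at 667 nm with its signal to noise.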 To be noted: higher = more signal.
Assay [4] has as its target Carbonic anhydrase 2 (Homo sapiens) (UniProt P00918). The assay is described as follows: compounds binding carbonic anhydrase 2 – biochemical, small-molecule microarray, Alexa647-labelled CAII, profiling panel (AID 1122). To be noted: CAII-A647 binding fluorescence, higher = more signal.
Assay [5] is described as follows: COS7 lysate on small-molecule microarray, probe aHis, 635 nm (AID 1123).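 Note: z-score combines 667nm fluorescence intensity with signal-to-noise per printed compound spot.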 The note with it: COS7 cell lysate, fluorescence, higher = more signal.
Assay [6] can be described thus: probe aLAP1 signal on lysate-treated microarray – cell lysate, small-molecule microarray, COS7 lysate, primary screen (AID 1124).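 Note: lysate comes from COS7 cells expressing LAP1 and is applied at 0.3 µg/mL; score merges spot fluorescence near 667 nm with signal-to-noise over triplicate slides.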 To be noted: probe aLAP1, fluorescence, higher = more signal.
The next assay has as its system Sam68 (KHDRBS1). Nature of the assay: compounds binding KHDRBS1 protein – biochemical, small-molecule microarray, 635 nm fluorescence, primary screen (AID 1125).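 Note: score merges 667 nm channel intensity with signal to noise over triplicate slides.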 The note with it: higher = more signal.
Assay [7] relates to Chordin-like protein 2 (CHRDL2). Nature of the assay: compounds binding chordin-like 2 – biochemical, small-molecule microarray, 635 nm fluorescence, primary screen (AID 1126).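 Note: printed compound slides probed with Chrdl2 protein at 4 µg/mL for 1 h at 4 C; score merges 667 nm emission intensity with signal to noise over three replicate slides.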 The note with it: fluorescence 635 nm, higher = more signal.
Assay [8] has as its target Concanavalin-A (Canavalia ensiformis) (UniProt P02866). Nature of the assay: compounds binding concanavalin A lectin – biochemical, small-molecule microarray, Alexa647 label, 635 nm, artefact control for SMM control protein annotation, primary screen (AID 1127).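 Note: z combines 667 nm emission intensity with signal-to-noise across three replicate slides.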 The note with it: ConA-A647 binding fluorescence, higher = more signal.
Assay [9] is described as follows: compounds binding Alexa647 anti-His antibody – biochemical, small-molecule microarray, 635 nm fluorescence, artefact control for SMM control protein annotation, primary screen (AID 1128).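 Note: score merges feature fluorescence with signal-to-noise for each printed compound spot.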 The note with it: higher = more signal.
The subject of assay [10] is Human papillomavirus type 1a E7 protein (residues 1-88). Nature of the assay: HPV1a E7 small-molecule binders, primary screen, biochemical, small-molecule microarray, residues 1-88, 635 nm (AID 1129). The note with it: small-molecule microarray binding, fluorescence 635 nm; higher = more signal.
For assay [11], the target named is Focal adhesion kinase 1 (Homo sapiens) (UniProt Q05397). The assay is described as follows: PTK2 protein binding on printed compound slides – biochemical, small-molecule microarray, 635/667 nm fluorescence, BSA, DTT, primary screen (AID 1130).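 Note: composite of spot emission at 667 nm and signal to noise over triplicate slides.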 To be noted: 635 nm fluorescence, higher = more signal.
Assay [12] deals with Fibrinogen (Alexa647-labelled). The assay is described as follows: Alexa647-fibrinogen binding to printed small molecules – biochemical, small-molecule microarray, 635/667 nm fluorescence, artefact control for SMM control-protein annotation, profiling panel (AID 1131).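 Note: z-score merges 667 nm fluorescence with per-spot signal-to-noise over triplicate slides.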 The note with it: fibrinogen-A647 binding fluorescence, higher = more signal.
Assay [13] concerns the target Follistatin (Homo sapiens) (UniProt P19883). Nature of the assay: FST protein binding to printed compounds – biochemical, small-molecule microarray, 635/667 nm fluorescence, primary screen (AID 1132). The note with it: 635 nm fluorescence, higher = more signal.
Assay [14] concerns the target Fibroblast growth factor 2 (Homo sapiens) (UniProt P09038). The assay is described as follows: basic fibroblast growth factor binding to printed compounds – biochemical, small-molecule microarray, 635/667 nm fluorescence, primary screen (AID 1133). The note with it: FGF2, fluorescence 635/667, higher = more signal.
A short description of assay [15]: JC-1 mitochondrial potential readout, lung cancer cells – cell-based, A549, JC-1 fluorescence, basal, 24 h, 100 nL, profiling panel (AID 1138).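 Note: A549 lung adenocarcinoma cells under basal conditions with no added stimulus; test concentration not given here.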 The note with it: higher = more signal.
The test system of another assay is Lefty1. The assay is described as follows: Lefty1 protein binding to printed compounds – biochemical, small-molecule microarray, 635/667 nm fluorescence, primary screen (AID 1139). To be noted: fluorescence 635/667, higher = more signal.
Assay [16] relates to wheat germ agglutinin (Triticum aestivum), Alexa647-labelled. Nature of the assay: Alexa647-WGA lectin binding to printed small molecules – biochemical, small-molecule microarray, 635/667 nm fluorescence, artefact control for SMM control-protein annotation, profiling panel (AID 1140).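 Note: score merges 667 nm feature emission with signal to noise over triplicate slides.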 The note with it: WGA-A647 binding, 635 nm fluorescence, higher = more signal.
Assay [17] has as its target Luciferin 4-monooxygenase (Photinus pyralis) (UniProt P08659). The assay is described as follows: inhibition of purified Photinus pyralis luciferase – biochemical, luminescence, purified enzyme, 2006 set, primary screen (AID 1141).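 Note: cell-free assay with purified firefly luciferase at 100 ng per well in PBS; test concentration not given here.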 The note with it: purified firefly luciferase, SteadyGlo luminescence, 30 min; higher = more signal, called active from +8 up or from −8 down.

Chain of Albumin (Bos taurus) (P02769 whole entry, looked up): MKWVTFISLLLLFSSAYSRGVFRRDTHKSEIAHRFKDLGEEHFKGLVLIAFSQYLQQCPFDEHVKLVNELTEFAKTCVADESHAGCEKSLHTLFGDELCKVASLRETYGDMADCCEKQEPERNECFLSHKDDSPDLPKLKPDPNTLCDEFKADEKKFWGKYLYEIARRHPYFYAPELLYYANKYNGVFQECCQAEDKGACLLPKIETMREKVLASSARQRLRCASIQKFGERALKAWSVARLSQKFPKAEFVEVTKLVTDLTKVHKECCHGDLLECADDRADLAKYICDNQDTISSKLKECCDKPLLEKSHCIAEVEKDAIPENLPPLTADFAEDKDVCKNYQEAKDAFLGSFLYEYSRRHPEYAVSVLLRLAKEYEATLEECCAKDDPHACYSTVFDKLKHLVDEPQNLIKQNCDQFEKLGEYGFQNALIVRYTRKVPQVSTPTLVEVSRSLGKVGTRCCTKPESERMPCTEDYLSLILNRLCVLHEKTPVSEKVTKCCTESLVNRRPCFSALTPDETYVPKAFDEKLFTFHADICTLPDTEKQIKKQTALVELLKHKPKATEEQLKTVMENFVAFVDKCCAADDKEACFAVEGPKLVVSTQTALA
Chain of Concanavalin-A (Canavalia ensiformis) (P02866 whole entry, looked up): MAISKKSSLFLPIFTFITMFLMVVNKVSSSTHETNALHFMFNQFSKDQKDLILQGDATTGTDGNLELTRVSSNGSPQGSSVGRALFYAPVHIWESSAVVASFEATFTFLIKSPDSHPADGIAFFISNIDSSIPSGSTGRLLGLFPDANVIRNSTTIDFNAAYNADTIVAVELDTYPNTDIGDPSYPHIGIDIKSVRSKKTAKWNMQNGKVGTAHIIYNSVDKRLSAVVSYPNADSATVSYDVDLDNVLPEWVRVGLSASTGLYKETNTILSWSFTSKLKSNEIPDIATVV
Chain of Focal adhesion kinase 1 (Homo sapiens) (Q05397 whole entry, looked up): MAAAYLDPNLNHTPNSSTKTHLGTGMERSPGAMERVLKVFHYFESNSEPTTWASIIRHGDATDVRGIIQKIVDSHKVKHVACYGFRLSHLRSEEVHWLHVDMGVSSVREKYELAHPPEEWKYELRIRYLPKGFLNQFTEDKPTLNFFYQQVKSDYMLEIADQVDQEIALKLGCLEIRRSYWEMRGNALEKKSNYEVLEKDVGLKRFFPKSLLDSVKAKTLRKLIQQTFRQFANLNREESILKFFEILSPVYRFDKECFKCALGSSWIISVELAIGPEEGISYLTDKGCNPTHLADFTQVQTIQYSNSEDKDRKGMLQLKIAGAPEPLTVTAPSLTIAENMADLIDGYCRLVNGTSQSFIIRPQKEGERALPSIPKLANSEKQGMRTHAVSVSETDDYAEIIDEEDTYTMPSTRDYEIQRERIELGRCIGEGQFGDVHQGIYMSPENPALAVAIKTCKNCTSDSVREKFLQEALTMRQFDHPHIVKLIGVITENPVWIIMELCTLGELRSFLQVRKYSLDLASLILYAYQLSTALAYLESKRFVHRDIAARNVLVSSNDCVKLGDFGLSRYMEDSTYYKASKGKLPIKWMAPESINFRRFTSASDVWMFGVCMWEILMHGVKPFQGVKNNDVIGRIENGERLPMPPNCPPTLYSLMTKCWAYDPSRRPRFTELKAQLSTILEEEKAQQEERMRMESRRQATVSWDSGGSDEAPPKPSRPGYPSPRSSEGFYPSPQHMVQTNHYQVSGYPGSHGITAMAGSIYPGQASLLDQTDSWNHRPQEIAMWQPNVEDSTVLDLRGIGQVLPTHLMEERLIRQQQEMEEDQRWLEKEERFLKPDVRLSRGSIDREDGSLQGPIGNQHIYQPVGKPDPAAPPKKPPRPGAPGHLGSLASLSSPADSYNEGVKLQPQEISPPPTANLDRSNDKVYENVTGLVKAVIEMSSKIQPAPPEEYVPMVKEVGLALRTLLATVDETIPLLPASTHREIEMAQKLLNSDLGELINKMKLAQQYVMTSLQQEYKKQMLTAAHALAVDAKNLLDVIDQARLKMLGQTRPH
Chain of Fibroblast growth factor 2 (Homo sapiens) (P09038 whole entry, looked up): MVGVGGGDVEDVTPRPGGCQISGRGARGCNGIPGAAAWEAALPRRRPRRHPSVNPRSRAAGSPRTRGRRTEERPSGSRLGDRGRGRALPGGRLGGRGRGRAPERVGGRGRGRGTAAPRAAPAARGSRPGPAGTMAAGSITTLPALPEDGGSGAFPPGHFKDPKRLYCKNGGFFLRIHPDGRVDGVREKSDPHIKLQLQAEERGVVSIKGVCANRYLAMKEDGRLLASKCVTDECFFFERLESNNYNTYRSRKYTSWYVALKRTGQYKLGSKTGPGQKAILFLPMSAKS
Chain of Luciferin 4-monooxygenase (Photinus pyralis) (P08659 whole entry, looked up): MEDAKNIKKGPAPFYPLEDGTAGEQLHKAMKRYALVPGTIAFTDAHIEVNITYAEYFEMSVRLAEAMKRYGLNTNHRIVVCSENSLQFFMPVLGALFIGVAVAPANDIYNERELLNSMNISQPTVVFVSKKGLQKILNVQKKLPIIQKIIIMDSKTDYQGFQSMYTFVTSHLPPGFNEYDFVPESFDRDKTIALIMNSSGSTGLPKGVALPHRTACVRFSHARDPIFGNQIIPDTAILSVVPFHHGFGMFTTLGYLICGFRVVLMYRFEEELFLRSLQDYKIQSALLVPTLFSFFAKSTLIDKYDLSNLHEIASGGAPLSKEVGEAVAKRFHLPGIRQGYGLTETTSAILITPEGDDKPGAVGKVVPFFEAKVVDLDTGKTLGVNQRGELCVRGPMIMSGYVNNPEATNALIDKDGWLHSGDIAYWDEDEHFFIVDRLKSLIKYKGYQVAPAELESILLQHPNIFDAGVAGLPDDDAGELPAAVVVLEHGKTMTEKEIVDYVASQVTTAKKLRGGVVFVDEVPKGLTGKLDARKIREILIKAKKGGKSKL
Chain of Follistatin (Homo sapiens) (P19883 whole entry, looked up): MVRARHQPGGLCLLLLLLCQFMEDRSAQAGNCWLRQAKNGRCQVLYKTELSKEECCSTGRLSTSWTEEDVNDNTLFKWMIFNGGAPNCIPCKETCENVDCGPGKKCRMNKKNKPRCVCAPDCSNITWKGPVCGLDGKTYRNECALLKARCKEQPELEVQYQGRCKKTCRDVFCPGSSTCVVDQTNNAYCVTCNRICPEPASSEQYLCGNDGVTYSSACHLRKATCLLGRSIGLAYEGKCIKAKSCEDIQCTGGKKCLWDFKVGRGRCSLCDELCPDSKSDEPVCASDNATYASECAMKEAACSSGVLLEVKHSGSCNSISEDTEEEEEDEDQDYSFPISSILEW

On to `O=C1N(CCS(=O)(=O)c2ccccc2)Cc2ccccc2[C@@H]2OC(c3ccc(OCCCO)cc3)=N[C@]12Cc1ccccc1`, for which the composite z-score in the assay with Albumin (Bos taurus) was -0.0444; in assay [2] it was 0.165; in [3] it was 0.0042; in assay [4], 0.742; in [5], 2.84; in [6], 0.599. Further, the composite z-score with Sam68 (KHDRBS1) was 1.29; in [7] it was 0.286; in assay [8], 1.13; in [9], 3.33; in assay [10], 1.27; in assay [11], 0.526. Besides, the composite z-score in [12] was 0.988; in assay [13], 1.34; in assay [14], 1.68; with Lefty1, 1.1; in assay [16], 1.23. In addition, the composite Z-score in [1] is 1.83 (inactive). Also, the z-score in assay [15] was -0.0106; in assay [17], -2.12 (inactive).

For the compound `COc1ccc([Si](C)(C)[C@@H]2[C@@H](CCn3cc(CCO)nn3)O[C@]3(C(=O)N(Cc4ccc(N5C(=O)c6cccc7cccc5c67)cc4)c4ccccc43)[C@H]2C)cc1`, the composite z-score with Albumin (Bos taurus) was 0.651; in assay [2], 0.102; in assay [3], -0.061; in assay [4], 0.356; in [5] it was 0.961; in [6], 0.234. Also, the composite z-score in the assay with Sam68 (KHDRBS1) amounted to 1.1; in [7], 0.157; in [8], 1.12; in [9], 1.51; in assay [10], 0.914; in [11], 0.87. For the same compound, the composite z-score was 0.688 in [12]; 0.499 in assay [13]; 0.103 in assay [14]; 0.518 with Lefty1; 1.2 in [16]. In assay [1], the composite Z-score is 0.722 (inactive). Also, the z-score was -0.37 in [15] and -0.685 (inactive) in assay [17].

In the case of `CO[C@H]1O[C@H](CO)[C@@H](OC(=O)Nc2ccccc2)[C@H](OC(=O)Nc2ccccc2-c2ccccc2)[C@H]1OC(=O)Nc1ccccc1-c1ccccc1`, the composite z-score with Albumin (Bos taurus) was 0.925; in assay [2], -0.0903; in [3] it was -0.103; in [4] it was 0.556; in assay [5], 1.63; in assay [6] it was 0.463. Also, the composite z-score is 1.3 in the assay with Sam68 (KHDRBS1); -0.159 in assay [7]; 1.19 in assay [8]; 2.03 in [9]; 1.23 in assay [10]; 1.17 in assay [11]. The composite z-score came to 0.903 in [12]; 0.754 in assay [13]; 0.292 in assay [14]; 0.601 with Lefty1; 1.19 in [16]. Further, the composite Z-score in assay [1] was 0.563 (inactive). Also, the z-score in assay [15] was -1.05; in assay [17], -0.864 (inactive).

Consider `O=C(NCc1ccccc1)[C@@H]1c2ccccc2C(=O)N(Cc2ccccc2Cl)[C@H]1c1ccc(CO)cc1`, for which the composite z-score was -0.0154 with Albumin (Bos taurus); 0.0749 in [2]; -0.0165 in assay [3]; 0.693 in assay [4]; 2.36 in [5]; 0.954 in assay [6]. In addition, the composite z-score in the assay with Sam68 (KHDRBS1) came out at 1.35; in assay [7], 0.702; in [8], 1.13; in assay [9] it was 2.46; in assay [10] it was 1.17; in assay [11], 0.719. Further, the composite z-score was found to be 0.562 in assay [12]; 1.47 in assay [13]; 1.22 in assay [14]; 0.817 with Lefty1; 0.704 in [16]. The composite Z-score in [1] was 1.24 (inactive). Moreover, the z-score in [15] was 1.88; in assay [17], -1.01 (inactive).

In the case of `COc1ccc(C#Cc2ccc3c(c2)[C@]2(C(=O)N3)[C@H](c3ccc(O)cc3)N3[C@H](c4ccccc4)[C@H](c4ccccc4)OC(=O)[C@H]3[C@@H]2C(N)=O)cc1`, the composite z-score is -0.524 in the assay with Albumin (Bos taurus); -0.299 in assay [2]; -0.147 in assay [3]; 0.662 in assay [4]; 1.25 in [5]; 0.0742 in assay [6]. Moreover, the composite z-score in the assay with Sam68 (KHDRBS1) is 0.278; in assay [7], -1.54; in [8], -0.211; in assay [9], 2.17; in [10] it was -0.0669; in [11], 0.627. Moreover, the composite z-score is -0.063 in assay [12]; -0.482 in [13]; -0.617 in assay [14]; -0.9 in the assay on Lefty1; -0.0907 in assay [16]. For the same compound, the composite Z-score in assay [1] is 1.08 (inactive). Further, the z-score was -1.59 in assay [15] and -1.44 (inactive) in assay [17].
